# Assay results reported in the supplement of paper PMC10127200.
# Where a name gives a salt, the structure may show the parent alone.
# Assays:
# Experiment in all cases: Euclidean distance of Cell Painting phenotypic profile (signed KS, 77 features) to DMSO centroid (dimensionless distance); 5 or 10 uM (library dependent); higher = stronger phenotypic change vs DMSO (phenoactivity)
# Settings in all cases: 48 h
# 786-O = system: 786-O
# How it was run: (§1)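 At 10 or 5 uM, as set by the library, and 0.1% DMSO final, compounds were applied for 48 h to five cancer lines and one healthy fibroblast line. Stained cells were imaged confocally at 20X in 9 fields per well, and Harmony extracted 77 features scored as signed Kolmogorov-Smirnov statistics against vehicle wells on the same plate. Profiles underwent plate-position correction, correlation weighting and replicate averaging at the top dose. Phenoactivity is the Euclidean distance from each such profile to the median vehicle profile.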
# A549 = system: A549
# How it was run: as §1
# DU145 = system: DU145
# How it was run: as §1
# FB = system: FB
# How it was run: as §1
# HEPG2 = system: HEPG2
# How it was run: as §1
# OVCAR4 = system: OVCAR4
# How it was run: as §1
SMILES,Euclidean distance (786-O),Euclidean distance (A549),Euclidean distance (DU145),Euclidean distance (FB),Euclidean distance (HEPG2),Euclidean distance (OVCAR4)
Cn1c(=O)c2c(ncn2CCO)n(C)c1=O [Etofylline],1.39,0.749,1.18,1.08,0.452,1.26
CN(C)[C@@H]1C(O)=C(C(N)=O)C(=O)[C@@]2(O)C(O)=C3C(=O)c4c(O)cccc4[C@@](C)(O)[C@H]3[C@H](O)[C@@H]12 [Oxytetracycline Dihydrate],1.33,0.832,1.09,1.19,1.9,1.3
CCOC(=O)[C@H](CCc1ccccc1)N[C@@H](C)C(=O)N(CC(=O)O)C1Cc2ccccc2C1 [Delapril Hydrochloride],1,1.15,0.898,1,0.353,1.06
Clc1ccc2c(c1)C(N1CCNCC1)=Nc1ccccc1O2 [Amoxapine],1.43,1.02,1.12,1.06,0.744,1.09
O=c1cc(N2CCOCC2)oc2c1ccc1ccccc12,0.913,1.57,1.41,3.23,1.42,4.01
N#C/C(=C(/N)Sc1ccc(N)cc1)c1ccccc1C(F)(F)F,0.949,1.46,0.889,1.1,1.41,0.988
CC(=O)[C@H]1CC[C@H]2[C@@H]3C=CC4=CC(=O)CC[C@@]4(C)[C@@H]3CC[C@]12C [Dydrogesterone],0.672,0.859,0.732,1.15,1.01,0.899
CC(=O)Nc1cccc2c1c(Sc1ccc(Cl)cc1)c(C)n2CC(=O)O,0.872,0.72,1.15,0.772,0.51,0.868
CC1(C)O[C@H]2CC(=O)OC[C@]23[C@H]2CC[C@@]4(C)[C@H](c5ccoc5)OC(=O)[C@H]5O[C@]54[C@]2(C)C(=O)C[C@@H]13 [Limonin],0.804,0.714,0.885,0.843,1.05,1.05
CCN(CC)CCOCCOC(=O)C1(c2ccccc2)CCCC1 [Pentoxyverine Citrate],0.795,0.55,0.661,0.588,0.353,0.939
CN1CCC(=C2c3ccccc3CCc3sccc32)CC1 [Pizotifen Malate],1.65,1.87,2.14,2.2,1.73,1.29
Nc1ccc(S(=O)(=O)Nc2ccc(Cl)nn2)cc1 [Sulfachloropyridazine],1.32,1.01,0.856,0.835,0.669,1.25
N=C(N)c1ccc(OCCCCCOc2ccc(C(=N)N)cc2)cc1 [Pentamidine],1.54,2.11,1.64,0.958,2.12,1.65
CN(C)CCC=C1c2ccccc2COc2ccccc21 [Doxepin HCl],1.22,1.14,1.36,1.45,0.967,2.09
NC(=O)/C(=C/n1cnc(-c2cc(C(F)(F)F)cc(C(F)(F)F)c2)n1)c1cncnc1 [Eltanexor (KPT-8602)],2.1,3.48,2.69,4.12,2.35,3.66
CCOC(=O)C1=C(C)NC(C)=C(C(=O)OCC)C1c1ccccc1/C=C/C(=O)OC(C)(C)C [Lacidipine],0.955,0.916,1.62,1.14,0.707,1.15
CC1(C)[C@@H](O[C@H]2O[C@H](C(=O)O)[C@@H](O)[C@H](O)[C@H]2O[C@@H]2O[C@H](C(=O)O)[C@@H](O)[C@H](O)[C@H]2O)CC[C@]2(C)[C@H]3C(=O)C=C4[C@@H]5C[C@@](C)(C(=O)O)CC[C@]5(C)CC[C@@]4(C)[C@]3(C)CC[C@@H]12 [Diammonium Glycyrrhizinate],1.05,1.68,1.1,0.929,0.457,1.73
C[C@H]1c2cccc(O)c2C(=O)C2=C(O)[C@]3(O)C(=O)C(C(N)=O)=C(O)[C@@H](N(C)C)[C@@H]3[C@@H](O)[C@@H]21 [Doxycycline monohydrate],0.783,0.495,1.01,0.929,0.637,0.672
N#Cc1c(O)c2c(-c3ccc(-c4ccccc4O)cc3)csc2[nH]c1=O,1.12,1.26,0.976,0.818,0.746,1.78
Cc1cccc(C)c1NC(=O)C1CCCCN1C (stereo not given) [Mepivacaine HCl],1.26,0.773,0.454,1.28,0.483,0.914
CC(=O)O[C@@]12CO[C@@H]1C[C@H](O)[C@@]1(C)C(=O)[C@H](O)C3=C(C)[C@@H](OC(=O)[C@H](O)[C@@H](NC(=O)OC(C)(C)C)c4ccccc4)C[C@@](O)([C@@H](OC(=O)c4ccccc4)[C@H]21)C3(C)C [Docetaxel Trihydrate],3.61,3.08,3.17,2.26,2.15,2.49
O=C(O)/C=C/c1ccc(Cn2ccnc2)cc1 [Ozagrel HCl],0.843,0.862,1.12,0.899,1.97,1.61
CC[C@H](C)[C@H](NC(=O)[C@H]([C@@H](C)CC)N(C)C(C)=O)C(=O)N[C@H](C(=O)N[C@@H](CC(C)C)C(=O)[C@@]1(C)CO1)[C@@H](C)O [Epoxomycin],2.19,2.8,2.62,2.62,2.95,3.12

SMILES,Euclidean distance (786-O),Euclidean distance (A549),Euclidean distance (DU145),Euclidean distance (FB),Euclidean distance (HEPG2),Euclidean distance (OVCAR4)
CS(=O)(=O)n1cc2c(n1)CN([C@H]1CO[C@H](c3cc(F)ccc3F)[C@@H](N)C1)C2 [Omarigliptin (MK-3102)],1.02,2.02,1.89,1.7,2.25,2.16
CC(=O)O[C@H]1Cc2ccccc2N(C(N)=O)c2ccccc21 [Eslicarbazepine Acetate],0.621,0.976,0.966,1.39,1.17,1.64
Cc1ccc(-n2sc(=O)n(Cc3ccc(F)cc3)c2=O)cc1,1.53,0.968,0.775,1.84,0.924,1.14
CC(=O)OCC(=O)[C@@]12N=C(C)O[C@@H]1C[C@H]1[C@@H]3CCC4=CC(=O)C=C[C@]4(C)[C@H]3[C@@H](O)C[C@@]12C [Deflazacort],1.27,1.84,2.48,2.04,1.58,1.7
CC(C)OC(=O)CCC/C=C\C[C@@H]1[C@@H](CC[C@@H](O)CCc2ccccc2)[C@H](O)C[C@@H]1O [Latanoprost],1.13,0.914,0.738,1.14,0.925,1.15
CCCCN1CCCCC1C(=O)Nc1c(C)cccc1C (stereo not given) [Bupivacaine HCl],1.38,0.594,1.45,0.904,0.991,1.15
Fc1ccc([C@@H]2CCNC[C@H]2COc2ccc3c(c2)OCO3)cc1 [Paroxetine HCl],1.46,1.59,1.59,1.93,2.28,1.54
CO[C@@H]1[C@@H](OC(N)=O)[C@@H](O)[C@H](Oc2ccc3c(O)c(NC(=O)c4ccc(O)c(CC=C(C)C)c4)c(=O)oc3c2C)OC1(C)C [Novobiocin Sodium],0.865,0.868,0.814,1.04,0.385,1.19
CCCCc1nc(C)c(CC(=S)N(C)C)c(=O)n1Cc1ccc(-c2ccccc2-c2nnn[nH]2)cc1 [Fimasartan],0.829,0.807,0.902,0.862,0.679,0.989
CCOc1ccc(C[C@H]2NC(=O)CCSSC[C@@H](C(=O)N3CCC[C@H]3C(=O)N[C@@H](CCCN)C(=O)NCC(N)=O)NC(=O)[C@H](CC(N)=O)NC(=O)[C@H]([C@@H](C)O)NC(=O)[C@H]([C@@H](C)CC)NC2=O)cc1 [Atosiban Acetate],1.21,1.46,1.05,1.59,1.37,1.9
Nc1ccc(S(=O)(=O)Nc2cnc3ccccc3n2)cc1 [Sulfaquinoxaline sodium],0.778,0.727,1.65,1.36,0.697,0.684
CC(C)(C)NC(=O)N[C@H](C(=O)N1C[C@H]2[C@@H]([C@H]1C(=O)NC(CC1CCC1)C(=O)C(N)=O)C2(C)C)C(C)(C)C (stereo not given in full) [Boceprevir],1.48,0.973,1.59,1.13,0.545,1.45
O=C1Nc2ccc(I)cc2/C1=C/c1cc(Br)c(O)c(Br)c1,1.58,0.975,0.984,1.02,0.668,1.3
O=c1[nH]c(=O)n([C@H]2C[C@H](O)[C@@H](CO)O2)cc1F [Floxuridine],1.86,3,2.5,1.73,2.61,2.71
Cc1c(-c2ccccc2)oc2c(C(=O)OCCN3CCCCC3)cccc2c1=O [Flavoxate HCl],0.908,2.27,1.73,2.91,0.927,1.61
COc1ccc2cc([C@H](C)C(=O)O)ccc2c1 [Naproxen],0.797,0.78,1.05,0.816,1.13,1.28
CC(/C=C1\SC(=S)N(CC(=O)O)C1=O)=C\c1ccccc1 [Epalrestat],1.29,1.2,0.915,1.45,0.723,0.848
COc1cc2ncnc(Nc3ccc(Cl)cc3F)c2cc1OC,1.46,1.74,1.56,1.26,1.51,1.01
CO/N=C(\C(=O)N[C@@H]1C(=O)N2C(C(=O)O)=C(COC(N)=O)CS[C@H]12)c1ccco1 [Cefuroxime sodium],0.996,0.519,0.747,0.81,1.48,1.04
O=C(c1c(F)ccc(NS(=O)(=O)N2CC[C@@H](F)C2)c1F)c1c[nH]c2ncc(-c3cnc(C4CC4)nc3)cc12,1.42,1.86,2.02,2.6,1.2,1.44
CN(C)CCN(Cc1ccc(Cl)cc1)c1ccccn1 [Chloropyramine hydrochloride],0.88,1.23,1.39,1.03,0.594,1.1
CC1(C)S[C@@H]2[C@H](NC(=O)[C@H](N)c3ccc(O)cc3)C(=O)N2[C@H]1C(=O)O [Amoxicillin],1.02,1.01,0.78,0.837,0.318,1.22
